An excerpt weighted towards active compounds, which were near 2.9% of everything screened.
S2 tox: viability counter-screen for ATXN expression inhibitors; S2 cells (HEK-293 line with an ATXN2-luciferase reporter) viability, CellTiter-Fluor protease fluorescence, 24 h; Potency, µM (series often up to 56.7 µM), hits mostly cytotoxic; actives 0.49% (n = 400,000); note: nearly all actives have a fitted effect of over 40% in size
Nrf2 block: inhibitors of Nrf2 signaling. Potency, µM (titrated, usually from 46 µM), for inactives: at the top dose activity change, negative = inhibition, most hits filed as inhibitors. AID 504444. A549 ARE-Fluc reporter, luciferase luminescence, 18-24 h. actives 2.1% (n = 360,000); note: % is set by controls: 0 for no effect and ±100 for the full control effect; nearly all actives have a fitted effect of over 60% in size
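Concentration-response testing used A549 ARE_Fluc cells at 5000 cells/well. Following an 18-24 h compound incubation, viability was read by fluorescence (Ex 405/Em 525) and luciferase output by luminescence.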
ATXN2 expr inh: ATXN2 expression inhibition; actives 0.72% (n = 360,000); Potency, µM (series often up to 57 µM), for the others: top-dose activity change, negative = inhibition, hits mostly inhibitors; HEK-293 ATXN2-luciferase reporter, luminescence, 24 h; AID 1745845; note: % is set by controls: 0 for no effect and ±100 for the full control effect; nearly all actives have a fitted effect of over 55% in size
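qHTS (up to 57 uM final) was run with 24 h compound exposure of reporter cells at 37 °C. Each well was multiplexed: SteadyGlo luminescence measured ATXN2-luciferase expression after a fluorogenic Gly-Phe-AFC viability readout (25 uM final).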
Nrf2 ARE act: activators of Nrf2 (ARE) signaling. AREc32 ARE-luciferase reporter (MCF7-derived line), luminescence, 24 h. Potency, µM (series often up to 46.1 µM), inactives show at the highest dose activation, actives largely listed as activators. actives 0.31% (n = 410,000). AID 624171; note: % of control where 0% means no effect; nearly all actives have a fitted effect of over 65% in size
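AREc32 cells carrying an ARE-driven firefly luciferase, 1000 cells/well in OPTI-MEM with 5% FBS, dosed after overnight attachment and incubated 24 hr at 37 deg C. Steady-Glo luminescence read after 30 min at RT.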
A549 tox: counter-screen for Nrf2 inhibitors: cytotoxicity in A549 cells. A549 ARE-Fluc cells, CellTiter-Fluor viability, 18-24 h. Potency, µM (doses to about 46 µM), inactives show at the top dose activity change, negative = cytotoxicity, most hits filed as inhibitors. actives 0.16% (n = 390,000). AID 504648; note: % is set by controls: 0 for no effect and ±100 for the full control effect
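A549 ARE_Fluc cells in 5% FBS OPTI-MEM were exposed to compounds in concentration-response for 18-24 h at 37 deg C. Viability was read by CellTiter-Fluor fluorescence (Ex 405/Em 525) after 30 min, before the luciferase read.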
The depositor's hits bear a star; i = inactive; u = inconclusive; x = not tested or not shown; [ ] = dose if it differs, or a comment. Calls come from the whole dose curve; as a rule, active = well fitted curve in the direction sought with a large enough effect; inconclusive = small, poorly fitted or top-dose-only effect, or another doubt; inactive = no such curve, though single readings can be large; an effect the other way counts as inactive or inconclusive. Potency is the fitted concentration of half-maximal effect.

SMILES	S2 tox	Nrf2 block	ATXN2 expr inh	Nrf2 ARE act	A549 tox
O=c1cc(-c2ccccc2)nc2c(Cl)cc(Cl)cn12	i	x	x	4µM*	x
CCOC(=O)c1cc(-c2ccc3c(c2)OCCO3)nc2c1c(C)nn2CCC#N	i	21µM*	-8%	0%	-1%
Cc1cc(-c2ccnc(-n3ncc(C(=O)NCc4cccnc4)c3C3CC3)n2)c(C)s1	i	x	x	x	x
O=C(CN1C(=O)COc2ccccc21)N1CCCc2ccccc21	i	23µM*	8%	0%	u
Cn1c(=O)c2c(-c3ccc(Cl)cc3)n(Cc3ccccc3)cc2n(C)c1=O	u	u	-13%	0%	-17%
CN(Cc1ccccc1)C(=O)c1ccc(Nc2nc(C(N)Cc3ccc(C(F)(F)F)cc3)cs2)nc1 (stereo unspecified)	32µM*	x	u	-4%	x
FC(F)(F)c1cc(-c2cccs2)nc(-n2cc(Br)cn2)n1	i	-29%	-12%	3.2µM*	-7%
c1ccc(-c2nc(-c3ccco3)cs2)nc1	i	u	44%	13µM*	1%
COc1ccc(-c2ccc(C)cc2)cc1[C@H]1[C@@H]2C=CCC[C@@]2(C)C(=O)N1Cc1ccccc1	i	u	u	5%	-4%
CCCCCCCCCn1c2c(c(=N)c3c1CCC3)CCC2	u	u	2µM*	-4%	1%
COc1ccc(CNC(=O)c2c(C)oc3c2C(=O)c2ccccc2C3=O)cc1	i	4.1µM*	u	-5%	4.6µM*
Cc1ccnc(N2C3CCC2CC(O)(c2ccccc2)C3)n1 (stereo unspecified)	i	6%	-32%	0%	-5%
COCCN1Cc2c(sc(C)c2C)N(C(=O)c2ccccc2)C1	i	u	51%	u	1%
O=S(=O)(Nc1cc(O)cc2cccnc12)c1ccc(Br)s1	x	14%	x	x	-2%
CCn1c(C)cc(C(=O)COC(=O)c2ccccc2[N+](=O)[O-])c1C	i	0.73µM*	-82%	-3%	-1%
CCOC(=O)c1ccc(N2C(=O)c3n[nH]c(-c4cccs4)c3C2c2cccc(OC)c2)cc1 (stereo unspecified)	u	21µM*	u	-2%	u
Cc1nn(-c2ccccc2)c(N2CCCC2)c1/C=N/Nc1ccc(S(=O)(=O)Nc2ccccc2)cc1[N+](=O)[O-]	x	8.2µM*	u	0%	u
CCc1cc2c(=O)[nH]c(N3CCCC3)nc2s1	i	3%	20%	0%	3%
CC(=O)N1c2ccc(S(=O)(=O)NCCC(=O)Nc3ccc(OC(F)(F)F)cc3)cc2CC1C (stereo unspecified)	i	18µM*	-24%	2%	-7%
Cc1ccc(C(=O)/C=C/Nc2cccc(O)c2)cc1	i	u	12%	2%	-17%
Cc1cc(/C=C2\Sc3ccccc3N2C)cc(C)[n+]1CC1CCCO1 (stereo unspecified)	x	1.2µM*	1.2µM*	12%	4.1µM*
COc1cccc(C(c2nnnn2Cc2ccco2)N2CCN(c3cccc(C)c3C)CC2)c1OC (stereo unspecified)	i	23µM*	-12%	0%	1%
Cc1ccc(/C=C/C(=O)OCC(=O)NC(C)c2ccccc2)o1 (stereo unspecified)	i	20%	5%	8%	-2%
Cc1cc(Nc2cccc([N+](=O)[O-])c2)n2c(nc3ccccc32)c1C#N	u	10µM*	8.9µM*	4%	u
CC(=O)N1CCC[C@H]1C(=O)NCC1Cc2cc(-c3cccc(OC(F)(F)F)c3)ccc2O1 (stereo partly specified)	i	x	x	x	x
SMILES	S2 tox	Nrf2 block	ATXN2 expr inh	Nrf2 ARE act	A549 tox
S=C(NCCCc1cnc[nH]1)NCCCN(CCc1ccccc1)c1ccc(Br)cn1	x	0%	x	x	-15%
CC1CN(CCC(=O)NCc2ccc3ncccc3c2)Cc2cc(Cl)ccc2O1 (stereo unspecified)	i	x	x	x	x
CCN(CC)S(=O)(=O)c1cccc(NC(=O)CSc2nc3ccccc3[nH]2)c1	i	-7%	u	-1%	5%
O=C(N/N=C\c1c(O)ccc2ccccc12)c1ccc(Cn2cccn2)o1	i	u	3.5µM*	-1%	-1%
COc1ccc2c(c1)CCc1c(C(=O)Nc3c(C)nn(Cc4ccc(Cl)cc4)c3C)noc1-2	x	-13%	x	0%	-2%
Cn1c(=O)oc2cc(S(=O)(=O)N3CCC(C(=O)N4CCN(c5cccc(Cl)c5)CC4)CC3)ccc21	i	u	-4%	0%	-1%
